In PubChem BioAssay (NCI):
“And” between values parts separate entries of the source, which are not always exact repeats. Equal values may be shown once. Compounds without any hit were thinned out: in the full panel of roughly 83,000, 20% have a hit.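 Interpretation: 100, growth as untreated; towards 0, rising growth inhibition; 0, no net growth; 0 to -100, cell death. Compounds scoring below 10 were considered active.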 The source made the active and inactive calls.

Columns and labels:
Assay in all cases: NCI-60 one-dose screen, 48 h (100 = growth as untreated, 0 = no growth, -100 = all killed)
Details in all cases: 10 µM unless noted
SK-MEL-2 melanoma = test system: SK-MEL-2 melanoma
EKVX NSCLC = test system: EKVX NSCLC
SN12C renal = test system: SN12C renal
UO-31 renal = test system: UO-31 renal
TK-10 renal = test system: TK-10 renal
ACHN renal = test system: ACHN renal
CAKI-1 renal = test system: CAKI-1 renal
A498 renal = test system: A498 renal
CCRF-CEM leukemia = test system: CCRF-CEM leukemia
MOLT-4 leukemia = test system: MOLT-4 leukemia
SR leukemia = test system: SR leukemia
RPMI-8226 leukemia = test system: RPMI-8226 leukemia
OVCAR-8 ovarian = test system: OVCAR-8 ovarian
OVCAR-4 ovarian = test system: OVCAR-4 ovarian
SK-OV-3 ovarian = test system: SK-OV-3 ovarian
IGROV1 ovarian = test system: IGROV1 ovarian
OVCAR-3 ovarian = test system: OVCAR-3 ovarian
HS 578T breast = test system: HS 578T breast
NCI/ADR-RES ovarian = test system: NCI/ADR-RES ovarian
OVCAR-5 ovarian = test system: OVCAR-5 ovarian

Row | SMILES | growth (SK-MEL-2 melanoma) | growth (EKVX NSCLC) | growth (SN12C renal) | growth (UO-31 renal) | growth (TK-10 renal) | growth (ACHN renal) | growth (CAKI-1 renal) | growth (A498 renal) | growth (CCRF-CEM leukemia) | growth (MOLT-4 leukemia) | growth (SR leukemia) | growth (RPMI-8226 leukemia) | growth (OVCAR-8 ovarian) | growth (OVCAR-4 ovarian) | growth (SK-OV-3 ovarian) | growth (IGROV1 ovarian) | growth (OVCAR-3 ovarian) | growth (HS 578T breast) | growth (NCI/ADR-RES ovarian) | growth (OVCAR-5 ovarian)
1 | Cc1nn(-c2ccccc2)nc1C(=O)Nc1ccccc1C(=O)NCC1CC1 | 117% (inactive) and 103% (inactive) | 79.4% (inactive) | 89.2% (inactive) and 45.2% (inactive) | 95.5% (inactive) and 57.1% (inactive) | 83.5% (inactive) | 91.8% (inactive) and 19.9% (inactive) | 97.6% (inactive) and 37.7% (inactive) | 107% (inactive) and 92.8% (inactive) | 86.8% (inactive) | 103% (inactive) and 75.6% (inactive) | 54.5% (inactive) | 92.9% (inactive) and 92% (inactive) | 95.8% (inactive) and 30.7% (inactive) | 106% (inactive) and 40.5% (inactive) | 99% (inactive) and 91% (inactive) | 108% (inactive) and 33.7% (inactive) | 133% (inactive) and 54.2% (inactive) | 127% (inactive) and 24.2% (inactive) | 89.6% (inactive) and 41.4% (inactive) | 
2 | C#CCN(C)Cc1ccccc1 | 97.5% (inactive) and 104% (inactive) | 104% (inactive) and 95.2% (inactive) | 95.7% (inactive) and 82.5% (inactive) | 87.2% (inactive) and 93.2% (inactive) | 101% (inactive) and 231% (inactive) | 97.5% (inactive) and 105% (inactive) | 99% (inactive) and 69.1% (inactive) | 126% (inactive) and 96.3% (inactive) | 95.2% (inactive) and 131% (inactive) | 106% (inactive) and 101% (inactive) | 108% (inactive) and 101% (inactive) | 98.2% (inactive) and 107% (inactive) | 101% (inactive) and 98% (inactive) | 112% (inactive) and 114% (inactive) | 104% (inactive) and 103% (inactive) |  | 111% (inactive) and 104% (inactive) | 119% (inactive) and 96.1% (inactive) | 101% (inactive) and 102% (inactive) | 
3 | CNc1cc(-c2cccc(OC(F)(F)F)c2)nc2ccc(N3CCCC3)cc12 | 85.6% (inactive) and -78.5% (active) and -74.4% (active) | 84.1% (inactive) and 39.2% (inactive) and 11.9% (inactive) | -18.5% (active) and -44.5% (active) and -23.2% (active) | 7.85% (active) and -81.2% (active) and 26.1% (inactive) | -55% (active) and -45.4% (active) and -12% (active) | -99.6% (active) and -99.5% (active) and -98.9% (active) | 68.2% (inactive) and -88.8% (active) and -50.9% (active) | 77.2% (inactive) and 45.9% (inactive) and 47.7% (inactive) | -36.5% (active) and -23.4% (active) and -0.147% (active) | -38.6% (active) and -30.7% (active) and 2.3% (active) | -33.9% (active) and -44.7% (active) and -14.6% (active) | -51.4% (active) and -43.5% (active) and -37.5% (active) | 34.7% (inactive) and -26.3% (active) and -2.97% (active) | 53.1% (inactive) and -27.1% (active) and 22% (inactive) | 93.5% (inactive) and 55.3% (inactive) and 92.4% (inactive) | 35.5% (inactive) and -14.9% (active) and 53.2% (inactive) | 85.7% (inactive) and -90.8% (active) and 84.8% (inactive) | 88.4% (inactive) and 47.5% (inactive) and 75.7% (inactive) | 59% (inactive) and 20.9% (inactive) and 21.3% (inactive) | 
4 | COc1cc(/C=N/Nc2nc3c([nH]2)c(=O)n(C)c(=O)n3C)ccc1O | 98.2% (inactive) and 108% (inactive) | 103% (inactive) and 119% (inactive) | 97.4% (inactive) and 98.2% (inactive) | 86.7% (inactive) and 86.2% (inactive) | 95.7% (inactive) and 93.1% (inactive) | 109% (inactive) | 99.3% (inactive) and 118% (inactive) | 82.3% (inactive) and 77.6% (inactive) | 89.2% (inactive) and 104% (inactive) | 87.9% (inactive) and 97.5% (inactive) | 89% (inactive) and 85.3% (inactive) | 98.3% (inactive) and 103% (inactive) | 103% (inactive) and 108% (inactive) | 108% (inactive) | 104% (inactive) and 109% (inactive) | 110% (inactive) and 124% (inactive) | 122% (inactive) and 110% (inactive) | 118% (inactive) and 103% (inactive) | 109% (inactive) and 111% (inactive) | 
5 | CC(=O)NC(Cc1ccccc1)C(=O)Oc1ccc2ccccc2c1 (stereo not drawn) | 108% (inactive) and 113% (inactive) | 114% (inactive) and 96.4% (inactive) | 103% (inactive) and 98.9% (inactive) | 64.8% (inactive) and 86.6% (inactive) | 118% (inactive) and 111% (inactive) | 94.6% (inactive) and 97.4% (inactive) | 94.8% (inactive) and 98.1% (inactive) | 130% (inactive) and 97.2% (inactive) | 100% (inactive) and 86.6% (inactive) | 111% (inactive) and 102% (inactive) | 113% (inactive) | 90.2% (inactive) | 103% (inactive) and 105% (inactive) | 101% (inactive) and 97.6% (inactive) | 91.5% (inactive) | 135% (inactive) and 111% (inactive) | 122% (inactive) and 100% (inactive) | 98.8% (inactive) and 107% (inactive) | 98.4% (inactive) and 105% (inactive) | 
6 | COc1ccc2cc3[n+](cc2c1OC)CCc1cc2c(cc1-3)OCO2 | 90.7% (inactive) and 104% (inactive) | 26.3% (inactive) and 65.5% (inactive) | 30.2% (inactive) and 49.2% (inactive) | 76.3% (inactive) and 84.2% (inactive) | 137% (inactive) and 98.3% (inactive) | 91.2% (inactive) | 81.7% (inactive) and 89.8% (inactive) | 86.8% (inactive) and 90.8% (inactive) | 70.8% (inactive) and 67% (inactive) | 66% (inactive) and 54.8% (inactive) | 50% (inactive) and 68.8% (inactive) | 60.4% (inactive) and 43.8% (inactive) | 44.8% (inactive) | 47.8% (inactive) and 79.1% (inactive) |  | 84.4% (inactive) and 74.8% (inactive) | 55.4% (inactive) and 54.2% (inactive) | 79.6% (inactive) and 73.5% (inactive) | 99% (inactive) and 101% (inactive) | 70.5% (inactive)
7 | O=C(Nc1cccc(Cl)c1)c1cc2ccccc2cc1O | 27.3% (inactive) and 7.7% (active) | 10.5% (inactive) and 15.9% (inactive) | 4.02% (active) and 7.65% (active) | 5.45% (active) and -9.87% (active) | 54.7% (inactive) and 26.8% (inactive) | 12.8% (inactive) and 12.2% (inactive) | 3.2% (active) and -1.64% (active) | -33.6% (active) | 38.2% (inactive) and 53.2% (inactive) | 26.3% (inactive) and 11.1% (inactive) | 23.4% (inactive) and 3.87% (active) | -19.4% (active) and -4.12% (active) | 11.2% (inactive) and 8.75% (active) | 29.7% (inactive) and 10.1% (inactive) |  | 22.6% (inactive) and 24.2% (inactive) | 18.5% (inactive) and 14.7% (inactive) | 17.5% (inactive) and 21.8% (inactive) | 4.12% (active) and 9.44% (active) | 97.2% (inactive) and 56.4% (inactive)
8 | NCCSC(C[N+](=O)[O-])c1ccccc1Cl (stereo not drawn) | 34.9% (inactive) | 100% (inactive) | 104% (inactive) | 63.3% (inactive) | 51.8% (inactive) | 107% (inactive) | 99.8% (inactive) | 36% (inactive) | 0.339% (active) | -32.1% (active) |  | -22.6% (active) | 61% (inactive) | 102% (inactive) |  |  | -75.7% (active) |  | 106% (inactive) | 99.5% (inactive)
